Laboratory results reported in PubChem BioAssay (Tox21).
Records with an inconclusive call do not appear. Entries that show only a call come without a potency. Values without a mark were called inactive. The source made the active and inactive calls. Calls follow the shape of the full dose curve.
Potency is read from the fitted curve at half-maximal effect.

Test: p53 small molecule agonists, cell-based qHTS assay with rat liver microsomes: qHTS cell viability counter screen (AID 1963580); also: nearly all actives have a fitted effect of over 45% in size
Conditions: p53RE-bla HCT-116 + rat microsomes, ATP viability, 16 h; series mostly up to 66 µM
Description: National Center for Advancing Translational Sciences [NCATS]
Division of Preclinical Innovation [DPI]
U.S. Environmental Protection Agency [EPA]
National Institutes of Environmental Health Sciences [NIEHS]
National Toxicology Program [NTP]
U.S. Food and Drug Administration [FDA]
p53, a tumor suppressor protein, is activated following cellular insult, including DNA damage and other cellular stresses. The activation of p53 regulates cell fate by inducing DNA repair, cell cycle arrest, apoptosis, or cellular senescence. The activation of p53, therefore, is a good indicator of DNA damage and other cellular stresses. The CellSensor p53RE-bla HCT-116 cell line contains a stably integrated beta-lactamase reporter gene under control of the p53 response elements. The activation of the reporter gene under culture conditions can be detected by fluorescence intensity. This cell line was used to screen the Tox21 10K compound library in the condition of presence of rat liver microsomes and to identify agonists that activate the p53 signaling pathway after in vitro metabolic activation (Ooka et al., Archive of Toxicology 96:1975-1987, 2022). The cytotoxicity of the Tox21 compound library against the p53 RE-bla HCT-116 cell line was tested in parallel by measuring the intra cellular ATP content in the same wells.
Tox21 Assay Protocol Summary:
The p53RE-bla cells were dispensed at 4,000cells/3ul/well in 1536-well black-clear bottom plates. After the assay plates were incubated at 37 C, 5% CO2 incubator for 5 hours, 23 nL of compounds dissolved in DMSO, positive controls or DMSO only was transferred to the assay plate. Following compound addition, 3 uL of rat liver microsomes (Molecular Toxicology, Boone, NC) at final concentration of 0.5 mg/mL and 1uL of B-Nicotinamide adenine dinucleotide 2'-phosphate (NADPH) at final concentration of 0.5 mg/mL were transferred to the assay plate. The plates were incubated at 37 C for 16 hours. 1 uL of LiveBLAzer detection mixture was added to each well and the plates were incubated at room temperature in the dark for 2 h. Fluorescence intensity at 460 and 530 nm emission and 405 nm excitation were measured by an Envision plate reader. For cell viability readout that measures cytotoxicity, 4 ul/well of CellTiter-Glo reagent was added into the assay plates using a Flying Reagent Dispenser. After 30 min incubation at room temperature, the luminescence intensity in the plates was measured using a ViewLux plate reader.
In the case of `COP(=S)(OC)Oc1ccc([N+](=O)[O-])cc1Cl`, the Potency is reported as “inactive”.
With `CC1(C)CON(Cc2ccccc2Cl)C1=O` the Potency was “inactive”.
In the case of `O=NN1CCN(N=O)CC1`, the Potency is reported as “inactive”.
In the case of `CCC[CH2][Sn]([CH2]CCC)([CH2]CCC)[O]C(=O)c1ccccc1`, the Potency is reported as 4.58 µM (active).
In the case of `NC(=O)CS(=O)C(c1ccccc1)c1ccccc1` (stereo not given), the Potency is reported as “inactive”.
In the case of `CC(C)N(CCC(C(N)=O)(c1ccccc1)c1ccccn1)C(C)C` (stereo not given), the Potency is reported as “inactive”.
With `O=CC(Br)(Br)Br` the Potency was “inactive”.
For `ClC(Br)Br`, the Potency was “inactive”.
With `O=[N+]([O-])c1cccc2cccnc12` the Potency was “inactive”.
For `CCOC(=O)COc1ccc(Cl)cc1Cl`, the Potency was “inactive”.
In the case of `COc1cnc(OC)n2nc(NS(=O)(=O)c3c(OCC(F)F)cccc3C(F)(F)F)nc12`, the Potency is reported as “inactive”.
In the case of `CNC(=O)Oc1cccc(N=CN(C)C)c1`, the Potency is reported as “inactive”.
In the case of `CC[N+]1(C)CCCC(OC(=O)C(O)(c2ccccc2)c2ccccc2)C1` (stereo not given), the Potency is reported as “inactive”.
With `O=C(NC(=O)c1c(F)cccc1F)Nc1cc(Cl)c(OC(F)(F)C(F)F)c(Cl)c1` the Potency was “inactive”.
With `CCCCOP(=O)(O)OCCCC` the Potency was “inactive”.
For `[Cl][Sn]([Cl])([Cl])[Cl]`, the Potency was “inactive”.
With `CCCCC/C=C\C/C=C\C/C=C\C/C=C\CCCC(=O)NCC(=O)O` the Potency was “inactive”.
For `C[N+]1(C)[C@@H]2CC[C@H]1CC(OC(=O)C(CO)c1ccccc1)C2` (stereo not given in full), the Potency was “inactive”.
In the case of `CC1COC(Cn2cncn2)(c2ccc(Oc3ccc(Cl)cc3)cc2Cl)O1` (stereo not given), the Potency is reported as “inactive”.
With `CN1[C@@H]2CC[C@H]1CC(O)C2` (stereo not given in full) the Potency was “inactive”.
For `N#C/C=C/C#N`, the Potency was “inactive”.
With `CC(C)NCC(O)c1ccc([N+](=O)[O-])cc1` (stereo not given) the Potency was “inactive”.
With `C=CCOC(=O)C(C)(C)OC(=O)c1cc(-n2c(=O)cc(C(F)(F)F)n(C)c2=O)ccc1Cl` the Potency was “inactive”.
With `ClC(Cl)C(Cl)(Cl)Cl` the Potency was “inactive”.
In the case of `CC(C)(C)c1cc([N+](=O)[O-])cc([N+](=O)[O-])c1O`, the Potency is reported as “inactive”.
In the case of `CC(=O)[C@H]1CC[C@H]2[C@@H]3CC[C@H]4C[C@H](O)CC[C@]4(C)[C@H]3C(=O)C[C@]12C`, the Potency is reported as “inactive”.
With `COC(N)=O` the Potency was “inactive”.
In the case of `NCC(CC(=O)O)c1ccc(Cl)cc1` (stereo not given), the activity change, negative = cytotoxicity is reported as 5.91% [at 0.249 µM].
In the case of `BrCCCCBr`, the Potency is reported as “inactive”.
For `CC(C)(CCl)C(=O)Cl`, the Potency was “inactive”.
With `Oc1ccc(Cl)c(Cl)c1Cl` the Potency was “inactive”.
With `Nc1ccc([N+](=O)[O-])cc1Cl` the Potency was “inactive”.
For `Clc1cccc(N2CCNCC2)c1`, the Potency was “inactive”.
With `CCOc1cc(OP(=S)(OC)OC)nc(CC)n1` the Potency was “inactive”.
For `CCSC(=O)Cl`, the Potency was “inactive”.
In the case of `CCS(=O)(=O)CCSP(=O)(OC)OC`, the Potency is reported as “inactive”.
With `c1ccc2nc(N3CCNCC3)ccc2c1` the Potency was “inactive”.
With `CCc1ccccc1N` the Potency was “inactive”.
For `Cc1ccn2nc(S(=O)(=O)Nc3c(F)cccc3F)nc2n1`, the Potency was “inactive”.
With `O=[N+]([O-])c1ccc(O)c([N+](=O)[O-])c1` the Potency was “inactive”.
